MCF10A rereplic – induces DNA re-replication in MCF 10a normal breast cells. MCF 10A DNA re-replication, Hoechst nuclear intensity, 48 h. Potency, µM (top dose mostly 46.1 µM), for the others: at the top dose activity, positive = re-replication, actives largely listed as activators. actives 2.9% (n = 350,000). AID 624296; note: potency is the fitted concentration of half-maximal effect; % of control where 0% means no effect; nearly all actives have a fitted effect of over 50% in size
IL1B secr inh – inhibitors of inflammasome signaling (IL-1 beta secretion). activity change, % at 57.5 µM. actives 4.7% (n = 360,000). THP-1 LPS/ATP IL-1B secretion, AlphaLISA, 16 h; active compounds read low; in the data active = activity change below about -50%; inconclusive = mostly about -30% to -49%; note: % is set by controls: 0 for no effect and ±100 for the full control effect
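Secreted IL-1B measured by AlphaLISA bead assay after 16 h compound exposure of THP-1 cells; compounds (final up to 57.5 uM) added 1 h before LPS (250 ng/mL) and ATP (1.25 mM) stimulation; lower signal means less secretion.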
SW480 rereplic – inducers of DNA re-replication in SW480 colon cancer cells; SW480 DNA re-replication, Hoechst DNA content imaging, 48 h; Potency, µM (highest dose often 46.1 µM), for the others: at the highest dose re-replication activation, actives largely listed as activators; actives 1.8% (n = 340,000); note: potency is the fitted concentration of half-maximal effect; % of control where 0% means no effect; nearly all actives have a fitted effect of over 55% in size
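Readout is total intensity of Hoechst-stained nuclei, excited at 405 nm and collected at 500-530 nm. Compound treatment lasted 48 hr at 37 C in 5% CO2 before staining.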
Gal4-VP16 FLuc – inhibits Gal4-VP16 luciferase reporter, ROR gamma counter-screen; actives 3.5% (n = 310,000); Drosophila S2 Gal4-VP16 UAS-luciferase, luminescence, 20 h; Potency, µM (series often up to 53.6 µM), without a hit: at the top dose activity, negative = inhibition, most hits filed as inhibitors;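 note: Gal4-VP16 expression switched on by copper sulfate through the metallothionein promoter; potency is the fitted concentration of half-maximal effect; % is set by controls: 0 for no effect and ±100 for the full control effect; nearly all actives have a fitted effect of over 50% in size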
RORg inh – blocks mouse ROR gamma transcriptional activity; Drosophila S2 Gal4-RORgamma UAS-luciferase reporter, 20 h; AID 2551; actives 5.4% (n = 310,000); P51450; Potency, µM (series often up to 53.6 µM), inactives show at the highest dose activity change, negative = inhibition, usual class: inhibitors; note: potency is the fitted concentration of half-maximal effect; % is set by controls: 0 for no effect and ±100 for the full control effect; nearly all actives have a fitted effect of over 60% in size
Target sequence (P51450 whole entry, looked up, the tested form may be a part): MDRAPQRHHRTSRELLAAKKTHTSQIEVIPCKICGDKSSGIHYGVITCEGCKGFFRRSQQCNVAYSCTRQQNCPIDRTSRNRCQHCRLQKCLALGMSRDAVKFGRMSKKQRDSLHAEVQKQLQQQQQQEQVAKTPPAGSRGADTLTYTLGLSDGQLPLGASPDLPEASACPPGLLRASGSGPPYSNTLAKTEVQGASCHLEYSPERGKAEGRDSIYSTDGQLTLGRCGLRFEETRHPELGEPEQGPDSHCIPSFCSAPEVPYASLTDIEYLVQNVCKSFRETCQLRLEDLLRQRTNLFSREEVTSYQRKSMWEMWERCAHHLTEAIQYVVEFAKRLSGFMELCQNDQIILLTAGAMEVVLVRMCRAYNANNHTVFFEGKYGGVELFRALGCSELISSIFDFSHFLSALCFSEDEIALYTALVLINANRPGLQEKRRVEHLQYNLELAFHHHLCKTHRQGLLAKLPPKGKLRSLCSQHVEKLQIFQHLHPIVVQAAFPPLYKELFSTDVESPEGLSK
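In this cell-based reporter format, copper sulfate (700 uM final) drives Gal4–ROR gamma fusion expression from a metallothionein promoter in Drosophila Schneider cells; compounds preincubated 1 hr, reporter read after 20 hr at ambient temperature.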
* marks the source's active call; other numbers are inactive results; u = inconclusive; x = not tested or not shown; ! = not confirmed by another sample; [ ] = remark or other dose. Sampled rows, rich in hits. Any-hit rate of the full collection: about 11%. Unless noted, calls come from the whole dose curve; as a rule, active = well fitted curve in the direction sought with a large enough effect; inconclusive = small, poorly fitted or top-dose-only effect, or another doubt; inactive = no such curve, though single readings can be large; an effect the other way counts as inactive or inconclusive.

SMILES | MCF10A rereplic | IL1B secr inh | SW480 rereplic | Gal4-VP16 FLuc | RORg inh
Cc1ccc(S(=O)(=O)N(OCc2ccccc2)C(C)C(=O)O)cc1 (stereo unspecified) | 0% | 27 | -4% | x | x
COc1ccc(/C=N/NC(=O)c2cc(C(C)(C)C)[nH]n2)cc1COc1ccc(F)cc1F | 21% | -77* | 0% | 1% | 17%
CCOc1ccc(-c2nc(CSCC(=O)N3CCN(c4cccc(OC)c4)CC3)c(C)o2)cc1 | -4% | 10 | 0% | 11µM* | 11µM*
COc1cc(CN2CCC(CO)(CCOc3ccccc3)CC2)cc(OC)c1OC | 1% | 8 | -30% | -8% | -36%
COc1ccccc1NC(=O)N1CCC(c2nc3cc(C)c(C)cc3[nH]2)CC1 | 3.7µM* | 24 | 5.8µM* | -20% | 10%
O=C(CNC(=O)c1cccc(F)c1)N/N=C/c1cc(Br)ccc1OC(=O)/C=C/c1ccco1 | 10% | 191 | 5.2µM* | 7.9µM* | 3.5µM*
Cc1cccc(C)c1OCC(O)CN(Cc1ccccc1O)C1CCCCC1 (stereo unspecified) | u | -66* | u | 2% | -7%
COc1cccc(/C=N/Nc2ccc([N+](=O)[O-])cc2)c1O | u | u | u | 10% | 16%
CCc1nc2ccc(C(=O)Nc3cccc(OC)c3)cn2c1N(C)CCCc1ccccc1 | x | -51* | x | x | x
O=[N+]([O-])c1cccc(S(=O)(=O)Nc2nc3ccccc3nc2Nc2cccc(S(=O)(=O)N3CCCCC3)c2)c1 | 8% | -21 | 9% | 11µM* | u
CCCNCC1C(Oc2ccc(Cl)cc2Cl)C(=O)N1c1cccc(C)c1C (stereo unspecified) | u | -53* | u | -13% | u
O=C(CCl)N1N=C(c2ccco2)CC1c1cccs1 (stereo unspecified) | 21µM* | -105* | 3.3µM* | 16µM* | 10µM*
Cc1cc(C)n(C(=O)c2c([N+](=O)[O-])c(C)nn2C)n1 | -1% | -11 | 0% | -13% | 26%
COc1ccc(-c2nc(CS(=O)CC(=O)NCc3ccc4c(c3)OCO4)c(C)o2)cc1OC (stereo unspecified) | 7% | u | 6% | -17% | u
O=C(NC(=S)Nc1cccc([N+](=O)[O-])c1)C1CCCC1 | 0% | -23 | -7% | u | 13µM*
COc1ccc(-n2nnc3c(SCC(=O)Nc4ccc5c(c4)OCCO5)ncnc32)cc1 | x | x | x | u | 7.9µM*
N#CCCN(C(=O)c1ccco1)c1ccccc1 | -21% | 37 | -3%[9.22 µM] | 9% | 1.4µM*
O=C(NC1=NCCS1)c1csc2ccccc12 | 2% | -1 | -2% | u | 7.9µM*
O=C(O)c1cccc([N+](=O)[O-])c1C(=O)Nc1nc2ccccc2s1 | -1% | -10 | 6% | -4% | 1%
O=C(COC(=O)c1ccc(O)cc1)c1ccc2c(c1)OCCO2 | 2% | -9 | 0% | x | x
CCc1ncc(CO)n1Cc1cccc2ccccc12 | x | 26 | x | x | x
CCN(CC(=O)Nc1ccc2c(c1)OC(F)(F)O2)Cc1nc2ccccc2c(=O)[nH]1 | 0% | 0 | 0% | u | 10µM*
CCOc1ccc(-c2cnc3n2CCC3)cc1 | 9% | -20 | 9.2µM* | -27% | 16µM*
Cc1cc(/C=N/NC(=O)c2c(Br)cnn2C)c(C)n1-c1cccc(Br)c1 | 14% | -25 | -134% | 7.1µM* | 6.3µM*
CC1(C)CCC[C@@]2(C)C1CC[C@@](C)(O)[C@@H]2CC[C@@](C)(O)C1CO1 (stereo partly specified) | x | x | x | -19% | -16%
SMILES | MCF10A rereplic | IL1B secr inh | SW480 rereplic | Gal4-VP16 FLuc | RORg inh
COC(=O)CC1COc2ccccc2N1S(=O)(=O)c1ccc(Br)cc1 (stereo unspecified) | 28% | 17 | 10µM* | -1% | 14%
CC(C)COC(=O)NCC12C=CC(O1)C1C(=O)N(c3ccc(Cl)cc3)C(=O)C12 (stereo unspecified) | u | -19 | 21% | 20µM* | 4µM*
O=S(=O)(c1ccccc1)n1cc(-c2cccc3nccn23)c2ccccc21 | x | 16 | x | x | x
Cc1nc(Cl)nc(N(C)c2ccccc2)c1[N+](=O)[O-] | u | -82* | 25% | -2% | -27%
Cc1cc(C(=O)N/N=C/c2cc(Cl)cc([N+](=O)[O-])c2O)n[nH]1 | 13% | 18 | 5% | u | 7.9µM*
COc1cccc(CN2c3ccc(Br)cc3C(=O)CS2(=O)=O)c1 | u | 3 | -10% | x | x
O=C(c1ccc2c3n(nc2c1)-c1ccc(Cl)cc1CO3)N1CCCCC1 | -24% | -1 | -7% | 9% | -11%
O=C(O)CSc1ncnc2sc(-c3ccccc3)cc12 | 15% | -4 | -4% | -18% | 8%
CC(=O)N1CC[C@@H]2CC(=O)CC[C@@H]21 | x | x | x | -2%[96.6 µM] | -6%[96.6 µM]
CCn1cc(C(=O)O)c(=O)c2cc(F)c(N3CCN(C(=S)NC(=O)c4ccc(Br)cc4)CC3)cc21 | u | -89* | u | -3% | 0.63µM*
CNC(=S)NNC(=O)c1ccccc1Cl | -4% | 2 | -4% | -3% | u
O=C1C(Cl)=C(NCc2ccco2)C(=O)c2ccccc21 | u | -95* | u | x | x
CCC(C)(C)C1CCc2[nH]nc(C(=O)N/N=C(\C)c3ccco3)c2C1 (stereo unspecified) | u | -87* | 26% | u | u
O=C1CCCCCCC(=O)[C@H](O)C[C@H](c2ccccc2)O1 | x | 0 | x | x | x
CCOP(=O)(OCC)c1ccc2ccc3ccccc3c(=O)c2c1 | -2% | x | -1% | x | x
O=C(Nc1cc2c3c(c1)CC(=O)N3CCC2)C1CC1 | -22% | 23 | -18% | x | x
C=CCN(CC=C)Cc1cc(=O)oc2cc(C)c(Cl)cc12 | x | 12 | x | x | x
CC(=O)C1=CCC(c2ccc(Cl)cc2)N(S(=O)(=O)c2ccc(C)cc2)C1 (stereo unspecified) | x | -57*! | x | x | x
Cc1ccccc1CC1(C)C(=O)Nc2ccc(S(=O)(=O)NC3CCCCC3)cc21 (stereo unspecified) | x | 63 | x | x | x

Bioassay records as filed in PubChem BioAssay.
